Measurements published in publication PMC12136788.
Numbering of substitutions follows the chain as printed. Over roughly 24,000 sequences, “enrichment r” has its median near 0.99; the highest 2% begin near 3.7. The sample as a whole holds a higher share of the highest values than the screen did.

T1: UNK ZnF1-3 (human, UniProt Q9C0B0 31-174)
T1 sequence: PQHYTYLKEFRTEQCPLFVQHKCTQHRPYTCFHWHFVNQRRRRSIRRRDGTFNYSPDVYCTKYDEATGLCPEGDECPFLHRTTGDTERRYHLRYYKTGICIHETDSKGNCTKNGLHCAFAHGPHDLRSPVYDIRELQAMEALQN

B1: chr11:87793471:87793472:-_ENSMUSG00000020483_ENSMUST00000020775|mus_mus|mus_mus_mus_hu_False|8_98 (ssRNA)
RNA: GGGAGUUCUACAGUCCGACGAUCUGGACUUGAAAAUAAAAAAAAUAGCUGGAUCCCCCACCCCCCCACAUUGUCAACCCUACACGAGAGUUUUGAAGGCGACUCAUGAAAAUCAGCAGCUCAAACGAAUGACAACCCCCCACCCAACAGAGGAUUGAGCAUCA
B2: chr11:87793471:87793472:-_ENSMUSG00000020483_ENSMUST00000020775|mus_mus|mus_mus_mus_hu_False|8_68 (ssRNA)
RNA: B1 RNA with A41G, A44U, U45A, U70G
B3: chr11:87793471:87793472:-_ENSMUSG00000020483_ENSMUST00000020775|mus_mus|mus_mus_mus_hu_False|8_78 (ssRNA)
RNA: B1 RNA with A41G, A44U, U45A, A59C, C60A, C65U, C66U
B4: chr13:100193624:100193625:-_ENSMUSG00000052727_ENSMUST00000064762|mus_mus|FALSE|FALSE (ssRNA)
RNA: GGGAGUUCUACAGUCCGACGAUCAAACCCUCAGAGUAAAAGAGCAGUGCGAAACAUACGCUUUACAGACGAAAAUAAACUAAAAUGUAAAUUUUGAAAUAAAUAACUAACAUAGAAAAUAAAAUGAGGUCAUUGUUCACUACCCAACAGAGGAUUGAGCAUCA
B5: chr7:56127975:56127976:+_ENSG00000146731_ENST00000540286|hu_mus|FALSE|FALSE (ssRNA)
RNA: GGGAGUUCUACAGUCCGACGAUCUGGUCCUUUAACCAGUAAAGUGACAGAACGGGGAUUGUUACACUUCUCAAUAAAGGUGAACUUCUCCUCACCCAGUGUAUACUCAUAGACAAGCUCUGCAUGUCCCAAACAGUCAGGAUUCAACAGAGGAUUGAGCAUCA
B6: chr13:100193624:100193625:-_ENSMUSG00000052727_ENSMUST00000064762|mus_mus|motif|central (ssRNA)
RNA: B4 RNA with U80G, A81G
B7: chr16:94651144:94651145:+_ENSMUSG00000040785_ENSMUST00000117648|mus_hu|mus_mus_mus_hu_True|18_58 (ssRNA)
RNA: GGGAGUUCUACAGUCCGACGAUCAUUUUCUUGAAUCAAGUGGCGAAUAACAUAGUCCACUGCUUCAUUUAGAAAAUUUUUGCUAGAAAAACAGGUUGUAUAGUCUUCUGUGCUCAAAACCUUCCAAGAAAGCAAUUCUUUGAGCAACAGAGGAUUGAGCAUCA
B8: chr13:100201144:100201145:-_ENSMUSG00000052727_ENSMUST00000064762|mus_hu|FALSE|FALSE (ssRNA)
RNA: GGGAGUUCUACAGUCCGACGAUCCUCCUCCAUAGGUGGUAUCUUAUGUGAUAAACUGGAGUCCUGCAUGUCAGAAGGACUGUAGUCCACUUCAGUUGGCCCAUUUUCAGUGAUGUGAAGCACGCCUGCACCCACUGUAGGGUGCAACAGAGGAUUGAGCAUCA
B9: 95238312_95238432_61_3pUTR_ENSMUSG00000015522_ENSMUST00000090804|mouse|control|control (ssRNA)
RNA: GGGAGUUCUACAGUCCGACGAUCACCCUCGGUGGGAGGGGCAGCCGCCACCGAGCUGGGGGAGGGGAGGGAAGAGCCACUCCGCAGAUUAGGCACCUUACCGCCGCCACCGCUACCGCGGAAUCCAAGAUGGCGGACGCCCACCAACAGAGGAUUGAGCAUCA
B10: chr6:114274515:114274516:-_ENSG00000196591_ENST00000368632|hu_mus|motif|central (ssRNA)
RNA: GGGAGUUCUACAGUCCGACGAUCCAUCACGCGAUCUGUUGUAUAAAAAGCUUCCUCAACACCAUCACCAUGGUGGAUGUCGGUGUCAAUAUAUAAGACUCUCUGAUGAUACUUAAGUAAUUCGAGGAUGGCAAGCACAAUAUCCAACAGAGGAUUGAGCAUCA
B11: chr5:141234466:141234467:-_ENSMUSG00000000149_ENSMUST00000000153|mus_mus|FALSE|FALSE (ssRNA)
RNA: GGGAGUUCUACAGUCCGACGAUCAGGACAAUAGUCAAGGGUAACAGUGAAAUUAAAAUUAAAAAAAAAAAUACAAACGCCUAAGGUCUGGGAGAAACCUGACUACAAUCUACGUGGAGAAACUUGUAAAUGACUCCAGCCUGGCAACAGAGGAUUGAGCAUCA
B12: chr1:220276048:220276049:+_ENSG00000067704_ENST00000302637|hu_hu|hu_hu_hu_mus_True|1_38 (ssRNA)
RNA: GGGAGUUCUACAGUCCGACGAUCGCAAAUUGCCUGGUUGGCGGGAAUUGUCCAAGGCUGGGUGGUCCAAACUAAAACGCUAACAGGGGAUGAGGCAUCUAUAAGAGACUCCAACUUCGGAGGAGGUCUCAGGAGGGGAAAUUUCAACAGAGGAUUGAGCAUCA
B13: chr1:220276048:220276049:+_ENSG00000067704_ENST00000302637|hu_hu|hu_hu_hu_mus_True|8_58 (ssRNA)
RNA: B12 RNA with C77U, G78A, A100G, C127U, C129U, G131A, G135A, A138G, U142C

target: T1, UNK ZnF1-3; assay: nsRBNS (natural sequence RNA bind-n-seq); RBNS binding buffer (assumed for nsRBNS): 25 mM Tris pH 7.5, 150 mM KCl, 3 mM MgCl2, 0.01% Triton X-100, 500 ug/ml BSA, 20 U/ml SUPERase-In, 4 C; UNK is unkempt and MSI1 is Musashi-1; names of the RNAs are library labels; protein concentration not given here; high values mean tight binding

| Binder | binding signal [enrichment R] |
| --- | --- |
| B1 | 4.4 |
| B2 | 2.23 |
| B3 | 1.99 |
| B4 | 9.34 |
| B5 | 0.526 |
| B6 | 4.16 |
| B7 | 0.507 |
| B8 | 0.585 |
| B9 | 0.955 |
| B10 | 1.5 |
| B11 | 14.8 |
| B12 | 3.48 |
| B13 | 3.69 |
